Laboratory results as given in the antibiotic and cytotoxicity screens of Wong et al. (2023).
In all, about 39,000 compounds went through this assay and about 1,500 (3.8%) were called active. Only a selection was taken, and actives are over-represented in it overall.

tested on: HSkMC (human skeletal muscle cells); test: cytotoxicity call (relative viability < 0.9); details: 10 µM

| Structure (SMILES) | cytotoxicity call |
| --- | --- |
| Cc1noc(C)c1S(=O)(=O)Nc1ccc2c(c1)CC(=O)N([C@@H](C)CO)C[C@@H](C)[C@@H](CN(C)S(=O)(=O)c1cccs1)O2 | inactive |
| C[C@@H]1CN([C@H](C)CO)C(=O)c2cccc(NC(=O)Nc3ccc(F)cc3)c2O[C@@H]1CN(C)CC1CCCCC1 | inactive |
| O=C(C[C@H]1C=C[C@@H](NS(=O)(=O)c2ccc(F)cc2)[C@@H](CO)O1)N1CCC(Cc2ccccc2)CC1 | inactive |
| C[C@H]1CCCCO[C@H](CN(C)Cc2ccc(C(F)(F)F)cc2)[C@@H](C)CN([C@@H](C)CO)C(=O)c2cc(NC(=O)NC3CCCCC3)ccc2O1 | inactive |
| COc1ccc(CN(C)C[C@@H]2Oc3c(NC(=O)c4ccc(-c5nccs5)cc4)cccc3C(=O)N([C@H](C)CO)C[C@H]2C)cc1 | active |
| COC(=O)C(CCCN1C(=O)c2ccccc2C1=O)(NC(C)=O)c1nn[nH]n1 (centres undefined) | inactive |
| C[C@@H]1CN([C@@H](C)CO)C(=O)Cc2cc(NC(=O)C3CCCCC3)ccc2O[C@H]1CN(C)Cc1ccc(Oc2ccccc2)cc1 | inactive |
| C[C@@H]1CN([C@H](C)CO)C(=O)c2cc(NC(=O)NC3CCCCC3)ccc2O[C@@H](C)CCCCO[C@H]1CN(C)Cc1ccc(C(F)(F)F)cc1 | inactive |
| Cc1noc(C)c1NC(=O)N(C)C[C@@H]1OCCCC[C@@H](C)Oc2ccc(NC(=O)NC3CCCCC3)cc2C(=O)N([C@@H](C)CO)C[C@H]1C | inactive |
| COc1ccccc1CN(C)C[C@@H]1OCc2ccccc2-c2c(n(C)c3ccccc23)C(=O)N([C@H](C)CO)C[C@H]1C | inactive |
| C[C@@H]1CCCCO[C@H](CN(C)C(=O)Nc2cccc3ccccc23)[C@@H](C)CN([C@H](C)CO)C(=O)c2cc(NC(=O)CCC(F)(F)F)ccc2O1 | inactive |
| O=C(CN1CCOCC1)N[C@H]1CC[C@H](CCNC(=O)C2CCCCC2)O[C@H]1CO | inactive |
| COc1ccc(S(=O)(=O)Nc2ccc3c(c2)C(=O)N([C@H](C)CO)C[C@H](C)[C@@H](CN(C)Cc2ccc(C(F)(F)F)cc2)OCCCC[C@H](C)O3)cc1 | inactive |
| C=CC[C@@H](CC(=O)N[C@H](CO)Cc1ccccc1)C(=O)NC[C@H](OC(=O)[C@@H](CC=C)Cc1ccc(F)cc1)c1ccccc1 | active |
| C[C@H](CO)N1C[C@H](C)[C@H](CN(C)Cc2ccc(C(=O)O)cc2)Oc2ccc(NC(=O)c3ccncc3)cc2C1=O | inactive |
| NC(=S)c1cnccn1 | inactive |
| C[C@H]1CN([C@@H](C)CO)S(=O)(=O)c2ccc(C#Cc3ccccc3F)cc2O[C@H]1CN(C)C(=O)c1ccc2c(c1)OCO2 | inactive |
| COc1ccc(S(=O)(=O)Nc2ccc3c(c2)C(=O)N([C@@H](C)CO)C[C@@H](C)[C@H](CN(C)C(=O)Nc2cccc4ccccc24)OCCCC[C@@H](C)O3)cc1 | inactive |
| CC(C)(C)OC(=O)C[C@@H]1CC=CC[C@@H](CC(=O)N[C@@H](CO)Cc2ccccc2)C(=O)N[C@@H](C(C)(C)C)COC1=O | inactive |
| COCC#Cc1ccc2c(c1)O[C@H](CN(C)S(=O)(=O)c1ccc(F)cc1)[C@H](C)CN([C@@H](C)CO)S2(=O)=O | inactive |

| Structure (SMILES) | cytotoxicity call |
| --- | --- |
| C[C@H]1CN([C@@H](C)CO)C(=O)c2cccc(NC(=O)Nc3ccc(C(F)(F)F)cc3)c2O[C@@H]1CN(C)Cc1ccc(Oc2ccccc2)cc1 | inactive |
| COc1ccc(CN(C)C[C@@H]2OCCCC[C@@H](C)Oc3ccc(NC(=O)c4ccncc4)cc3C(=O)N([C@H](C)CO)C[C@H]2C)cc1 | inactive |
| C[C@@H]1CN([C@@H](C)CO)C(=O)Cc2cc(NS(=O)(=O)c3ccc(F)cc3)ccc2O[C@H]1CN(C)Cc1ccc(Oc2ccccc2)cc1 | inactive |
| CC1CC2C3CC(F)C4=CC(=O)C=CC4(C)C3(F)C(O)CC2(C)C1(O)C(=O)COC(=O)C(C)(C)C (centres undefined) | inactive |
| C[C@@H]1CN([C@@H](C)CO)C(=O)c2cc(NS(=O)(=O)c3ccc(F)cc3)ccc2O[C@H]1CN(C)Cc1ccc(-c2ccccc2)cc1 | inactive |
| NNC(=O)c1cc2ccccc2[nH]1 | inactive |
| O=C1CN(S(=O)(=O)Cc2ccccc2)C[C@@H]2[C@H](c3ccc(C#Cc4ccc(F)cc4)cc3)[C@H](CO)N12 | active |
| Cc1ccc(S(=O)(=O)Nc2ccc3c(c2)C(=O)N([C@H](C)CO)C[C@@H](C)[C@@H](CN(C)Cc2ccc(Oc4ccccc4)cc2)O3)cc1 | active |
| COc1ccc(NC(=O)N(C)C[C@@H]2OCc3ccccc3-c3c(n(C)c4ccccc34)C(=O)N([C@H](C)CO)C[C@H]2C)cc1 | inactive |
| C[C@H]1CCCCO[C@H](CN(C)C(=O)Nc2ccc(C(F)(F)F)cc2)[C@@H](C)CN([C@@H](C)CO)C(=O)c2cc(NS(=O)(=O)c3ccccc3)ccc2O1 | active |
| C[C@H]1CN([C@@H](C)CO)C(=O)c2cc(Br)cnc2O[C@H]1CN(C)S(=O)(=O)c1cccs1 | inactive |
| Cc1ccc(S(=O)(=O)N(C)C[C@@H]2OCCCC[C@@H](C)Oc3ccc(NC(=O)Nc4cccc5ccccc45)cc3C(=O)N([C@H](C)CO)C[C@@H]2C)cc1 | inactive |
| CN1C(=O)[C@@H]2[C@H](N=CN2CCCO)N(C)C1=O | inactive |
| C[C@H](CO)N1C[C@H](C)[C@H](CN(C)C(=O)Nc2cccc3ccccc23)OCc2cnnn2CCCC1=O | inactive |
| CCc1cccc(C(C)C)c1NC(=O)Nc1ccccc1 | inactive |
| C[C@H](CO)N1C[C@H](C)[C@H](CN(C)Cc2ccc(-c3ccccc3)cc2)Oc2ccc(NC(=O)Nc3ccc4c(c3)OCO4)cc2CC1=O | inactive |
| CCS(=O)(=O)Nc1ccc2c(c1)CC(=O)N2 | inactive |
| Cc1ccc(S(=O)(=O)N(C)C[C@H]2Oc3ccc(NC(=O)Nc4ccc(C(F)(F)F)cc4)cc3CC(=O)N([C@H](C)CO)C[C@@H]2C)cc1 | active |
| C[C@H]1CCCCO[C@H](CN(C)Cc2ccncc2)[C@@H](C)CN([C@@H](C)CO)C(=O)c2cc(NC(=O)CCC(F)(F)F)ccc2O1 | inactive |
| COCC(=O)N[C@@H]1C[C@H](CO)[C@H](O)C1 | inactive |

| Structure (SMILES) | cytotoxicity call |
| --- | --- |
| C[C@@H]1CN([C@@H](C)CO)C(=O)c2cc(NS(=O)(=O)c3ccc(F)cc3)ccc2O[C@@H](C)CCCCO[C@@H]1CN(C)C(=O)Nc1ccccc1 | inactive |
| C[C@@H]1CCCCO[C@@H](CN(C)Cc2ccc(C(F)(F)F)cc2)[C@H](C)CN([C@H](C)CO)C(=O)c2cc(NC(=O)Nc3ccccc3)ccc2O1 | active |
| CC(C)(C)OC(=O)N1CC[C@H](c2cn(-c3ccc(C(F)(F)F)cc3)nn2)[C@@H]1C(=O)Nc1cccc2cccnc12 | inactive |
| C[C@H](CO)N1C[C@H](C)[C@H](CN(C)C(=O)Nc2ccc(C(F)(F)F)cc2)OCCCC[C@H](C)Oc2ccc(NC(=O)C3CCCCC3)cc2C1=O | inactive |
| C[C@H](CO)N1C[C@H](C)[C@H](CN(C)C(=O)Nc2cccc3ccccc23)OCCCC[C@H](C)Oc2ccc(NS(C)(=O)=O)cc2C1=O | inactive |
| CC[C@H](C)C[C@H](C)CCCCCCCCC(=O)N[C@H]1C[C@@H](O)[C@@H](NCCN)NC(=O)[C@@H]2[C@@H](O)CCN2C(=O)[C@H]([C@H](O)CCN)NC(=O)[C@H]([C@H](O)[C@@H](O)c2ccc(O)cc2)NC(=O)[C@@H]2C[C@@H](O)CN2C(=O)[C@H]([C@@H](C)O)NC1=O | inactive |
| O=C(O)C1=CCCNC1 | inactive |
| Cc1noc(C)c1S(=O)(=O)N(C)C[C@@H]1Oc2ccc(NC(=O)CCC(F)(F)F)cc2CC(=O)N([C@@H](C)CO)C[C@H]1C | inactive |
| Cc1ccc(S(=O)(=O)N(C)C[C@H]2Oc3c(NS(=O)(=O)c4ccccc4)cccc3C(=O)N([C@H](C)CO)C[C@@H]2C)cc1 | inactive |
| COc1ccc(S(=O)(=O)N(C)C[C@@H]2OCCCC[C@H](C)Oc3ccc(NS(=O)(=O)c4cn(C)cn4)cc3C(=O)N([C@H](C)CO)C[C@@H]2C)cc1 | inactive |
| C[C@H](CO)N1C[C@H](C)[C@H](CN(C)Cc2ccncc2)Oc2ccc(NC(=O)Nc3ccc(C(F)(F)F)cc3)cc2CC1=O | inactive |
| CCC(=O)N1C[C@]2(C1)CN([C@@H](CO)c1[nH]c3cc(ccc3c12)OC)S(=O)(=O)C | inactive |
| COCC#Cc1cnc2c(c1)C(=O)N([C@H](C)CO)C[C@H](C)[C@@H](CN(C)C(=O)Nc1ccccc1OC)O2 | inactive |
| CCc1c(O)cc(O)c(C(=O)c2ccc(OCCN3CCOCC3)c(OC)c2)c1CC(=O)N(CCOC)CCOC | active |
| C[C@@H]1CCCCO[C@@H](CN(C)C(=O)Nc2cccc3ccccc23)[C@H](C)CN([C@@H](C)CO)C(=O)c2cc(NS(=O)(=O)c3cn(C)cn3)ccc2O1 | inactive |
| C[C@@H]1CCCCO[C@@H](CN(C)Cc2ccc(Cl)c(Cl)c2)[C@@H](C)CN([C@@H](C)CO)C(=O)c2cc(NC(=O)Nc3ccc4c(c3)OCO4)ccc2O1 | active |
| Cc1cc(C(=O)Nc2cccc3c2O[C@@H](CN(C)S(=O)(=O)c2cn(C)cn2)[C@H](C)CN([C@H](C)CO)C3=O)n(C)n1 | inactive |
| Nc1ccc(Nc2ccccc2)cc1 | inactive |
| C[C@@H]1CN([C@@H](C)CO)C(=O)c2cc(C#Cc3ccccn3)cnc2O[C@H]1CN(C)C(=O)CCN1CCCCC1 | inactive |
